# PubChem BioAssay (EPA / NIEHS)
# Where “and” joins values, the source holds several entries; their conditions need not be identical. Equal entries are not always repeated. Inconclusive results are not listed. Calls of active or inactive are those of the source. The calls were made as follows: active = hit-call score of the fitted dose curve at least 0.9, where 1 is the maximum; inconclusive = response in the unintended direction; inactive = score below 0.9.
# How the values were obtained:
# [1] = biological target: guinea pig Leukotriene D4 Receptor (LTD4), CYSLTR1 (gene 100135514) (UniProt Q2NNR5); assay: NVS_GPCR_gLTD4: NovaScreen (NVS) G Protein-Coupled Receptor Assay for guinea pig Leukotriene D4 Receptor (LTD4) (AID 2283248)
# Method in brief: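 Radioligand displacement on guinea pig lung membranes, 1 h incubation, filtration and scintillation counting; DMSO as negative control. Duplicate 25 uM primary screen, then singleton concentration-response up to 50 uM.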
# [2] = biological target: human Serotonin, 5-Hydroxytryptamine Receptor 5A (5HT5A), HTR5A (gene 3361) (UniProt P47898); assay: NVS_GPCR_h5HT5A: NovaScreen (NVS) G Protein-Coupled Receptor Assay for human Serotonin, 5-Hydroxytryptamine Receptor 5A (5HT5A) (AID 2283251)
# Method in brief: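 Cell-free radioligand displacement binding on HEK293-derived membrane protein, 1 h incubation, filter-based scintillation counting. Primary screen in duplicate at 25 uM, actives followed in concentration series; loss of signal fitted versus DMSO.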
# [3] = biological target: human Serotonin, 5-Hydroxytryptamine Receptor 6 (5HT6), HTR6 (gene 3362) (UniProt P50406); assay: NVS_GPCR_h5HT6: NovaScreen (NVS) G Protein-Coupled Receptor Assay for human Serotonin, 5-Hydroxytryptamine Receptor 6 (5HT6) (AID 2283253)
# Method in brief: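 Radioligand binding to 5HT6 in HEK293-derived membranes, cell-free, 1 h after dosing; bound ligand measured by filter-based scintillation counting. Primary screen in duplicate at 25 uM; actives retested in concentration series.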
# [4] = biological target: human Adenosine A1 Receptor (AdoRA1), ADORA1 (gene 134) (UniProt P30542); assay: NVS_GPCR_hAdoRA1: NovaScreen (NVS) G Protein-Coupled Receptor Assay for human Adenosine A1 Receptor (AdoRA1) (AID 2283254)
# Method in brief: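 Radioligand binding was run on human cortical membranes, cell-free, with filter-based scintillation counting 1 h after dosing. The primary screen was duplicate at 25 uM, followed by concentration series. Signal loss versus DMSO was fitted positive-direction.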
# [5] = biological target: human Adrenergic, Beta 1 Receptor (Adrb1), ADRB1 (gene 153) (UniProt P08588); assay: NVS_GPCR_hAdrb1: NovaScreen (NVS) G Protein-Coupled Receptor Assay for human Adrenergic, Beta 1 Receptor (Adrb1) (AID 2283258)
# Method in brief: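 Cell-free radioligand displacement on receptor from human neuroepithelioma cells; 2 h after dosing, filter-based scintillation counting. Primary screen in duplicate at 25 uM, actives retested in concentration series; loss of signal vs DMSO baseline.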
# [6] = biological target: human Adrenergic, Alpha 2c Receptor (Adra2C), ADRA2C (gene 152) (UniProt P18825); assay: NVS_GPCR_hAdra2C: NovaScreen (NVS) G Protein-Coupled Receptor Assay for human Adrenergic, Alpha 2c Receptor (Adra2C) (AID 2283259)
# Method in brief: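 Radioligand binding on Sf9-expressed receptor membranes, 1 h after chemical dosing, filter-based scintillation read-out. Loss of binding fitted positively versus DMSO; primary duplicate screen at 25 uM, actives retested in concentration series.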
# [7] = biological target: Beta-2 adrenergic receptor (Homo sapiens) (UniProt P07550); assay: NVS_GPCR_hAdrb2: NovaScreen (NVS) G Protein-Coupled Receptor Assay for human Adrenergic, Beta 2 Receptor (Adrb2) (AID 2283261)
# Method in brief: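 Filter-based radioligand binding using receptor prepared from CHO cells, 1 h incubation, scintillation counting. Primary screen in duplicate at 25 uM, actives retested in concentration series; loss of binding relative to DMSO.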
# [8] = biological target: human Adrenergic, Beta 3 Receptor (Adrb3), ADRB3 (gene 155) (UniProt P13945); assay: NVS_GPCR_hAdrb3: NovaScreen (NVS) G Protein-Coupled Receptor Assay for human Adrenergic, Beta 3 Receptor (Adrb3) (AID 2283262)
# Method in brief: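 Membranes from SK-N-MC cells pretreated with isoproterenol and 8-bromo-cAMP were used in a radioligand competitive displacement binding assay. Binding was read by filter-based scintillation counting 1 hour after dosing. Primary screening was in duplicate at 25 uM, with concentration series in follow-up.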
# [9] = biological target: human Dopamine Receptor D4.4 (DRD4.4), DRD4 (gene 1815) (UniProt P21917); assay: NVS_GPCR_hDRD4.4: NovaScreen (NVS) G Protein-Coupled Receptor Assay for human Dopamine Receptor D4.4 (DRD4.4) (AID 2283264)
# Method in brief: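 Radioligand displacement on human DRD4.4 from CHO-derived membranes, 1 hour incubation, bound counts read by filtration and scintillation. Primary screen in duplicate at 25 uM; actives followed up in concentration series.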
# [10] = biological target: human Dopamine Receptor D2 (DRD2), DRD2 (gene 1813) (UniProt P14416); assay: NVS_GPCR_hDRD2s: NovaScreen (NVS) G Protein-Coupled Receptor Assay for human Dopamine Receptor D2 (DRD2) (AID 2283266)
# Method in brief: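 Radioligand displacement used human DRD2 membranes extracted from CHO cells and was read by filter-based scintillation counting after 1.5 hours. Primary screening was in duplicate at 25 uM. Loss of signal versus DMSO was fitted, with concentration series in follow-up.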
# [11] = tested on: bovine Histamine 1 Receptor (H1), gene 281231; assay: NVS_GPCR_bH1: NovaScreen (NVS) G Protein-Coupled Receptor Assay for bovine Histamine 1 Receptor (H1) (AID 2283246)
# Method in brief: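 Radioligand displacement on bovine cerebellar membranes, 1 h after dosing, filter-based scintillation read-out; loss of signal vs DMSO. Duplicate single-concentration screen at 25 uM, then concentration-response up to 50 uM for hits.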
# [12] = biological target: human Serotonin, 5-Hydroxytryptamine Receptor 2A (5HT2A), HTR2A (gene 3356) (UniProt P28223); assay: NVS_GPCR_h5HT2A: NovaScreen (NVS) G Protein-Coupled Receptor Assay for human Serotonin, 5-Hydroxytryptamine Receptor 2A (5HT2A) (AID 2283249)
# Method in brief: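 Human cortex membranes, cell-free radioligand binding; filter-based scintillation read 1.5 h after dosing. Duplicate screen at 25 uM first; displacement of specific binding (loss of signal) versus DMSO.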
# [13] = biological target: human Serotonin, 5-Hydroxytryptamine Receptor 7 (5HT7), HTR7 (gene 3363) (UniProt P34969); assay: NVS_GPCR_h5HT7: NovaScreen (NVS) G Protein-Coupled Receptor Assay for human Serotonin, 5-Hydroxytryptamine Receptor 7 (5HT7) (AID 2283255);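 also: hits reduce specific radioligand binding relative to DMSO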
# Method in brief: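 Radioligand displacement on membranes from CHO cells expressing human 5HT7, 1 h incubation, filter-based scintillation counting. Primary screen used a single 25 uM concentration in duplicate; actives were followed up in concentration series.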
# [14] = biological target: Type-1 angiotensin II receptor (Homo sapiens) (UniProt P30556); assay: NVS_GPCR_hAT1: NovaScreen (NVS) G Protein-Coupled Receptor Assay for human Angiotensin II receptor type 1 (AT1) (AID 2283263)
# Method in brief: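 Membranes from KAN-TS cells; radioligand competitive displacement, 3 h, filtration and scintillation counting. Single-point duplicate screen at 25 uM, then concentration-response up to 50 uM for hits; loss of signal fitted versus DMSO.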
# [15] = biological target: human Endothelin Receptor Type B (ETB), EDNRB (gene 1910) (UniProt P24530); assay: NVS_GPCR_hETB: NovaScreen (NVS) G Protein-Coupled Receptor Assay for human Endothelin Receptor Type B (ETB) (AID 2283267)
# Method in brief: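 Human astrocytoma cell membranes; radioligand competitive binding read by filter scintillation counting 4 hours after dosing. Single-concentration duplicate screen at 25 uM, then singleton concentration-response up to 50 uM; loss of signal versus DMSO.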
# [16] = biological target: human Histamine 1 Receptor (H1), HRH1 (gene 3269) (UniProt P35367); assay: NVS_GPCR_hH1: NovaScreen (NVS) G Protein-Coupled Receptor Assay for human Histamine 1 Receptor (H1) (AID 2283268)
# Method in brief: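 Cell-free radioligand displacement at human H1 receptor, 1 h, filter scintillation counting; primary screen 25 uM in duplicate, hits in concentration series; loss of binding fitted vs DMSO.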
# [17] = biological target: human Adenosine A2a Receptor (AdoRA2a), ADORA2A (gene 135) (UniProt P29274); assay: NVS_GPCR_hAdoRA2a: NovaScreen (NVS) G Protein-Coupled Receptor Assay for human Adenosine A2a Receptor (AdoRA2a) (AID 2283256)
# Method in brief: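 Radioligand displacement on HEK293-derived membrane protein, cell-free; filter-based scintillation counting 1.5 hours after dosing, loss of signal vs DMSO. Single-point duplicate screen at 25 uM, actives retested in concentration series.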
# [18] = biological target: D(1A) dopamine receptor (Homo sapiens) (UniProt P21728); assay: NVS_GPCR_hDRD1: NovaScreen (NVS) G Protein-Coupled Receptor Assay for human Dopamine Receptor D1 (DRD1) (AID 2283269)
# Method in brief: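 Radioligand displacement binding on membranes/protein extracted from HEK293 expressing human D1, cell-free; read 1 h after dosing by filter-based scintillation counting. Primary screen in duplicate at 25 uM, actives followed up in concentration series; signal loss versus DMSO baseline.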
# [19] = tested on: guinea pig Leukotriene B4 Receptor (LTB4), gene 100379538; assay: NVS_GPCR_gLTB4: NovaScreen (NVS) G Protein-Coupled Receptor Assay for guinea pig Leukotriene B4 Receptor (LTB4) (AID 2283247)
# Method in brief: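 Radioligand displacement on guinea pig spleen membranes, filter-based scintillation counting 2 h after dosing. Primary duplicate single point at 25 uM; hits over threshold (e.g. 30% inhibition) run in concentration-response up to 50 uM, DMSO baseline.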
# Chain of human Serotonin, 5-Hydroxytryptamine Receptor 5A (5HT5A), HTR5A (gene 3361) (P47898 whole entry, looked up): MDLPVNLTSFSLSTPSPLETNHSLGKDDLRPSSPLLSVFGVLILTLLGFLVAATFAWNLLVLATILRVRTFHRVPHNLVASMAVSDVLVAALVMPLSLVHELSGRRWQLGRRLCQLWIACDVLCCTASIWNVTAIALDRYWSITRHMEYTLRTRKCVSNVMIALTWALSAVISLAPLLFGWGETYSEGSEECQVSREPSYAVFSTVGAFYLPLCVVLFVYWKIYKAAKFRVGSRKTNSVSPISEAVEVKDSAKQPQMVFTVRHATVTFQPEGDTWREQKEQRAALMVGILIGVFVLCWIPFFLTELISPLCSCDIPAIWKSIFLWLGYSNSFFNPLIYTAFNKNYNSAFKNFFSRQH
# Chain of human Adrenergic, Beta 1 Receptor (Adrb1), ADRB1 (gene 153) (P08588 whole entry, looked up): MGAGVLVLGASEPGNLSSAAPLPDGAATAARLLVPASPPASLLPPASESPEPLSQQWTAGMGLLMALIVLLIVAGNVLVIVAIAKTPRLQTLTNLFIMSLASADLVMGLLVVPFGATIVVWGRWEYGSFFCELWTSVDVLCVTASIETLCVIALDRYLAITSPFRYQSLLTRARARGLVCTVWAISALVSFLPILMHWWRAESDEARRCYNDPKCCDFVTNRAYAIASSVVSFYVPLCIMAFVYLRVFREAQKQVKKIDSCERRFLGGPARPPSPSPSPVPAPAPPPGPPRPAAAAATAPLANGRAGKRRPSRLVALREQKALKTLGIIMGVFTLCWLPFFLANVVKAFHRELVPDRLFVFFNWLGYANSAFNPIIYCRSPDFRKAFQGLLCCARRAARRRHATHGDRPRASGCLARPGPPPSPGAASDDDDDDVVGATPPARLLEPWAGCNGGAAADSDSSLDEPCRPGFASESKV
# Chain of Beta-2 adrenergic receptor (Homo sapiens) (P07550 whole entry, looked up): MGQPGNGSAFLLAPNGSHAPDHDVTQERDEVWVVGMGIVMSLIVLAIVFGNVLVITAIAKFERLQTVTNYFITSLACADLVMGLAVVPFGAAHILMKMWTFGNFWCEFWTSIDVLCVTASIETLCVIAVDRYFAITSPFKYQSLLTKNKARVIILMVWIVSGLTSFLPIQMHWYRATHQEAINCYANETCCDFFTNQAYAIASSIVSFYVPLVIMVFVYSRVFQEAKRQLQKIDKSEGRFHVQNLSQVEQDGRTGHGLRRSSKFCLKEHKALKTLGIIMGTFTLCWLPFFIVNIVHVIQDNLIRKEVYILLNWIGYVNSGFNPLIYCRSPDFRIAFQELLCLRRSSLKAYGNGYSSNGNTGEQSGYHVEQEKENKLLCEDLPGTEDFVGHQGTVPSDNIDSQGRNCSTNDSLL
# Chain of human Adrenergic, Beta 3 Receptor (Adrb3), ADRB3 (gene 155) (P13945 whole entry, looked up): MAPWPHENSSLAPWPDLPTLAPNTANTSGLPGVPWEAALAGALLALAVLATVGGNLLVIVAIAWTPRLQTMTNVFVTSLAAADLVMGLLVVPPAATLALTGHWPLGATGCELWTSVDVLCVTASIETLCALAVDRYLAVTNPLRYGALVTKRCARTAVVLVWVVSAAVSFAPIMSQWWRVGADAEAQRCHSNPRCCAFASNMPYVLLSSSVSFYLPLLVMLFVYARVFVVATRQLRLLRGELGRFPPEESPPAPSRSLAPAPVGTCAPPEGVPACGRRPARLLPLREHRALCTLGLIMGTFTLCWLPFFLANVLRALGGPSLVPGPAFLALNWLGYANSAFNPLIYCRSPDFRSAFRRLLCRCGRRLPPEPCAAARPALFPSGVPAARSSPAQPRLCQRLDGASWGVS
# Chain of human Serotonin, 5-Hydroxytryptamine Receptor 6 (5HT6), HTR6 (gene 3362) (P50406 whole entry, looked up): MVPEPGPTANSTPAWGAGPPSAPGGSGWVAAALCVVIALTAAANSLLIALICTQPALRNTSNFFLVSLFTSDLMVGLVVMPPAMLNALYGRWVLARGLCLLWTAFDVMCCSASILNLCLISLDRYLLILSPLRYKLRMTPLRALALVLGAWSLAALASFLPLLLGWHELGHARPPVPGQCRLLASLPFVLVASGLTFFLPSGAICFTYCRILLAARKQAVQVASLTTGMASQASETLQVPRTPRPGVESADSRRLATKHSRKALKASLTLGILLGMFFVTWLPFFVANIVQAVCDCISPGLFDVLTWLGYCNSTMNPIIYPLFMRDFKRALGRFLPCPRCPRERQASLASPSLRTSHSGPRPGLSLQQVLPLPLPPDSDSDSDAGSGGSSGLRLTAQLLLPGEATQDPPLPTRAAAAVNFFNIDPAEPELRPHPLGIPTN
# Chain of human Adenosine A1 Receptor (AdoRA1), ADORA1 (gene 134) (P30542 whole entry, looked up): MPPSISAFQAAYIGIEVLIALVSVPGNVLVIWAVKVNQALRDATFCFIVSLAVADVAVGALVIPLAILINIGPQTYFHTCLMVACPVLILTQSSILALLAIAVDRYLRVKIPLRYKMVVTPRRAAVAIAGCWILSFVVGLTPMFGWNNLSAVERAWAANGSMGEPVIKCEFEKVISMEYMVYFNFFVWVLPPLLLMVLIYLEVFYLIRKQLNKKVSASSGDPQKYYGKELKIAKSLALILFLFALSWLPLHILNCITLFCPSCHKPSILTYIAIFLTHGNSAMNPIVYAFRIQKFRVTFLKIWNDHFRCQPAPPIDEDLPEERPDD
# Chain of human Histamine 1 Receptor (H1), HRH1 (gene 3269) (P35367 whole entry, looked up): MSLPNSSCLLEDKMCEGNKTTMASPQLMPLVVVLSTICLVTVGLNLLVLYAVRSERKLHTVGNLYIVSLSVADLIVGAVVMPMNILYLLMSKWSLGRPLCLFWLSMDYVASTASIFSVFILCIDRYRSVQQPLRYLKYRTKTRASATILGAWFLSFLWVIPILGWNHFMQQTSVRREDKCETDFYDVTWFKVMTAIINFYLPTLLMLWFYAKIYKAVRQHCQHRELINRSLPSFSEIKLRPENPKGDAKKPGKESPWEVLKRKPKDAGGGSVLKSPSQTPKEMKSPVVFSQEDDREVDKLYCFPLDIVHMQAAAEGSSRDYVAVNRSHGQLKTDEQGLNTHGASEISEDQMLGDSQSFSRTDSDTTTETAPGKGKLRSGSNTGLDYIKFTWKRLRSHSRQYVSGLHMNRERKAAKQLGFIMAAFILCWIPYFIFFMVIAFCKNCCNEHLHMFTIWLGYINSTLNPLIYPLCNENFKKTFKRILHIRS
# Chain of human Serotonin, 5-Hydroxytryptamine Receptor 2A (5HT2A), HTR2A (gene 3356) (P28223 whole entry, looked up): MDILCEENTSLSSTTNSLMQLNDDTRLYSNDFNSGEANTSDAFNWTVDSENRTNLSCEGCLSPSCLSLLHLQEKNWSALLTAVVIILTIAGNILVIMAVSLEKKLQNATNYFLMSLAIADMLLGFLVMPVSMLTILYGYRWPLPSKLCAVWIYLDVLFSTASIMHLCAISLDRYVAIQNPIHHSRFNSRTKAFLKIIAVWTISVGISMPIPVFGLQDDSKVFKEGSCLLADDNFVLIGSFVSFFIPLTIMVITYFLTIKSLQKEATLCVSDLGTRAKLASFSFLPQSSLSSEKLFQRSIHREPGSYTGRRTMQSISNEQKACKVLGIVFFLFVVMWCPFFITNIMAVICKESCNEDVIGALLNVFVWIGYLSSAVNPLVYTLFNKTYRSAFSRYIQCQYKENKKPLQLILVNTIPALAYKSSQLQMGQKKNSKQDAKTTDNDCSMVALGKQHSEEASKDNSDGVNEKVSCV
# Chain of human Dopamine Receptor D2 (DRD2), DRD2 (gene 1813) (P14416 whole entry, looked up): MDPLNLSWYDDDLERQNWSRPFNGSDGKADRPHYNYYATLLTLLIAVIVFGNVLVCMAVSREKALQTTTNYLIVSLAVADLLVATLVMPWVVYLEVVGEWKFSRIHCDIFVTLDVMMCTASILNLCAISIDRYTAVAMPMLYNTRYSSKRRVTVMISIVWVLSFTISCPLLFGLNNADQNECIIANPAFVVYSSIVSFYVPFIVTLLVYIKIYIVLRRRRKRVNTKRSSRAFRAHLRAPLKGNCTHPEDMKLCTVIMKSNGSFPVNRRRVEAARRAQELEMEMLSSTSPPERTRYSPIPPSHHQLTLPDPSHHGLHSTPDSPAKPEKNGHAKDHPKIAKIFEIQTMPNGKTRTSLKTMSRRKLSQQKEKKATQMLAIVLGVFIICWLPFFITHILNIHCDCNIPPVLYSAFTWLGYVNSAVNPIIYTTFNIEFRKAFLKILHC
# Chain of Type-1 angiotensin II receptor (Homo sapiens) (P30556 whole entry, looked up): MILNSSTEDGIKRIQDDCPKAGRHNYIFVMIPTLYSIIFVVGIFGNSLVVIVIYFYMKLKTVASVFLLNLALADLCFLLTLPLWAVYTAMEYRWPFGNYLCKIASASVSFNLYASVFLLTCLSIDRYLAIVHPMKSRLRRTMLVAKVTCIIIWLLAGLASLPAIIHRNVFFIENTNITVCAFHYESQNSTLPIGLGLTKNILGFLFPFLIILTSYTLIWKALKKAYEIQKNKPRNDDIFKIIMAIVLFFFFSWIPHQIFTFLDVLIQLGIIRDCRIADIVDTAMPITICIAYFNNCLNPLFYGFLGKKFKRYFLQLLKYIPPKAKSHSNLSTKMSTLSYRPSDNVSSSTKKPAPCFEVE
# Chain of guinea pig Leukotriene D4 Receptor (LTD4), CYSLTR1 (gene 100135514) (Q2NNR5 whole entry, looked up): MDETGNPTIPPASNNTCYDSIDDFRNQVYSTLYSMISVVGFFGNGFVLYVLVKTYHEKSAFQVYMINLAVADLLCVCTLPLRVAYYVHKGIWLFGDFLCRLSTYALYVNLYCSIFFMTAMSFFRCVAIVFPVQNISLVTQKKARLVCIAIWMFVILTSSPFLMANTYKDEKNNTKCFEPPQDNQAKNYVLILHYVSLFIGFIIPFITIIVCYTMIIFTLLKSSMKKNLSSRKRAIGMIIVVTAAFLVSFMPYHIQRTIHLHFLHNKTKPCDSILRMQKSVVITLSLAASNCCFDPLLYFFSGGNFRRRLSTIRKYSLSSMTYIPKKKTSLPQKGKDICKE
# Chain of human Dopamine Receptor D4.4 (DRD4.4), DRD4 (gene 1815) (P21917 whole entry, looked up): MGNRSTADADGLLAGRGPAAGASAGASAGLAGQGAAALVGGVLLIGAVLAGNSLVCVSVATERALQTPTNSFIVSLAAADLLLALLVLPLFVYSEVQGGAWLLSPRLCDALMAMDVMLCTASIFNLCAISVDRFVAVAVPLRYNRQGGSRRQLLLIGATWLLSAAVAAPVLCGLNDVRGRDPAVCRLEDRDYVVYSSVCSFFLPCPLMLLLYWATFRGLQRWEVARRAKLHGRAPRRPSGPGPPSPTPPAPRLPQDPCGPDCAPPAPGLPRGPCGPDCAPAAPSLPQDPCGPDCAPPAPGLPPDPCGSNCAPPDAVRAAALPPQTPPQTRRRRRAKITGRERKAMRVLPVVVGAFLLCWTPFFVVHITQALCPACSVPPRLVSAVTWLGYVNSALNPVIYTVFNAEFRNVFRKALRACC
smiles,measurement,setting,value
CC/C(=C(/CC)c1ccc(O)cc1)c1ccc(O)cc1,AC50,[1],5.08 µM (active)
same,outcome,[2],inactive
same,AC50,[3],25 µM (active) and 19.5 µM (active)
same,AC50,[4],4.81 µM (active)
same,AC50,[5],43.5 µM (active)
same,AC50,[6],19.2 µM (active) and 25 µM (active) and 5.86 µM (active)
same,AC50,[7],40.3 µM (active)
same,AC50,[8],13.9 µM (active)
same,outcome,[9],inactive
same,AC50,[10],25 µM (active)
Cc1ccc2oc(CN(Cc3ccccc3)C(=O)Nc3c(F)cc(F)cc3F)c(-c3ccc(Cl)cc3)c2c1,outcome,[11],inactive
O=C1c2ccccc2C(=O)N1CCc1noc(-c2ccc(CN3CCCCCC3)s2)n1,AC50,[11],12.1 µM (active)
same,AC50,[12],2.4 µM (active)
same,outcome,[4],inactive
same,AC50,[13],8.12 µM (active)
same,AC50,[6],1.08 µM (active)
same,AC50,[14],14.8 µM (active)
same,AC50,[10],10.1 µM (active)
same,outcome,[15],inactive
same,AC50,[16],7.44 µM (active)
Cc1cc(F)ccc1-c1cc(N2CC[C@@H](O)[C@H]2CO)ncc1N(C)C(=O)C(C)(C)c1cc(C(F)(F)F)cc(C(F)(F)F)c1,outcome,[1],inactive
same,AC50,[2],7.83 µM (active)
same,AC50,[3],11.7 µM (active)
same,AC50,[4],20.4 µM (active)
same,AC50,[13],2.69 µM (active)
same,AC50,[17],20.4 µM (active)
same,AC50,[5],20.4 µM (active)
same,AC50,[6],5.39 µM (active)
same,outcome,[7],inactive
same,AC50,[10],7.16 µM (active)
same,AC50,[18],5.89 µM (active)
CCN(CC)C(=O)c1cc(S(=O)(=O)Cc2ccccc2)c(N2CCC(c3ccccc3)CC2)cc1N(CC)CCN(C)C,AC50,[12],8.55 µM (active)
same,AC50,[2],4.84 µM (active)
same,AC50,[3],0.971 µM (active)
same,AC50,[4],6.22 µM (active)
same,AC50,[13],8.87 µM (active)
same,AC50,[6],9.22 µM (active)
same,AC50,[7],16.5 µM (active)
same,outcome,[8],inactive
same,AC50,[9],16.3 µM (active)
same,AC50,[10],1.05 µM (active)
same,outcome,[16],inactive
same,AC50,[18],5.59 µM (active)
CN(C)C(=O)C1(N2CCCCC2)CCN(CC[C@@]2(c3ccc(Cl)c(Cl)c3)CN(C(=O)c3ccccc3)CCO2)CC1,AC50,[12],0.957 µM (active)
same,AC50,[2],15.7 µM (active)
same,AC50,[3],23.6 µM (active)
same,outcome,[4],inactive
same,AC50,[13],3.39 µM (active)
same,AC50,[5],20.7 µM (active)
same,AC50,[6],12.1 µM (active)
same,AC50,[7],25.9 µM (active)
same,AC50,[8],23.6 µM (active)
same,AC50,[14],15.7 µM (active)
same,AC50,[9],12.2 µM (active)
same,AC50,[10],1.59 µM (active)
same,AC50,[16],20.3 µM (active)
same,AC50,[18],23.6 µM (active)
CC(C)(O)c1ccc(CNC(=O)c2cccnc2Oc2ccc3nonc3c2)cc1,AC50,[19],0.646 µM (active)
same,outcome,[17],inactive
O=c1[nH]sc2ccccc12,AC50,[1],3.31 µM (active)
same,AC50,[2],14.2 µM (active)
same,AC50,[3],14.3 µM (active)
same,AC50,[13],14.7 µM (active)
same,AC50,[14],25 µM (active)
same,AC50,[18],6.83 µM (active)
Cc1oc2c(NC(=O)c3c(Cl)cccc3Cl)cccc2c1C(C)(C)O,AC50,[11],25 µM (active)
same,outcome,[4],inactive
same,outcome,[8],inactive
CC(C)(C)c1cc(/C=C2\SC(N)=NC2=O)cc(C(C)(C)C)c1O,outcome,[11],inactive
CCN(Cc1cccnc1)C(=O)c1cccc(Cl)c1[C@]1(C)C(=O)N(Cc2ccc(OC)cc2OC)c2ccc(Cl)cc21,AC50,[1],9.32 µM (active)
same,AC50,[12],15.9 µM (active)
same,AC50,[2],4.88 µM (active)
same,AC50,[13],6.41 µM (active)
same,AC50,[6],2.22 µM (active)
same,AC50,[14],3.69 µM (active)
same,AC50,[10],1.91 µM (active)
same,AC50,[18],2.53 µM (active)
O=C(O)Cc1cc(I)c(Oc2ccc(O)c(I)c2)c(I)c1,AC50,[19],0.623 µM (active)
same,outcome,[2],inactive
same,outcome,[4],inactive
same,outcome,[15],inactive
